Source: PubChem
This is one part of a sample in which hits are shown more often than they occur.
Pf Dd2 inh: qHTS Primary assay for Inhibitors of Plasmodium falciparum Dd2 growth in vitro; Potency, µM (top dose mostly 28.9 µM), inactives show at the highest dose activity, negative = inhibition, hits mostly inhibitors; 120,000 compounds, 4.3% hits; P. falciparum Dd2 growth, SYBR Green, 72 h; active means well fitted inhibition curve with a large enough effect;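 further: plate controls were DMSO vehicle for no effect and reference drug for full effect; nearly all actives have a fitted effect of over 65% in size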
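Readout: SYBR Green fluorescence, 485 nm excitation, 535 nm emission, after ~16 h lysis at 37C. Before that, Dd2-infected red cells (2.5% hematocrit) grew 72 h with compound, 29 uM top final concentration.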
Numbers without * were called inactive; i = inactive; [ ] = remark or other dose. Potency means the concentration at half of the fitted maximal effect.

SMILES	Pf Dd2 inh
COc1ccccc1C(CC(=O)NCC(C)C)c1cn(C)c2ccccc12 (configuration not stated)	i
CCNc1ncnc2sc3c(c12)CCN(C(=O)CCOC)C3	-14%
O=C(c1c(OCC2CC2)cc(=O)n2c1CCOCC2)N1CCOCC1	13%
CCCNC(=O)NC[C@H]1O[C@@H]2C[C@@H](CC(=O)NCc3cnn(C)c3)O[C@@H]2[C@@H]1O	-21%[44.1 µM]
COC(=O)c1c(C)sc(-c2c(-c3ccc4c(c3)OCCO4)[nH]c3c2c(=O)n(C)c(=O)n3C)c1O	-7%
O=C(Nc1ccc(Br)cc1F)N1CC=C(c2c[nH]c3ccccc23)CC1	1%
CC1=C(C(=O)Nc2ccccc2)C(c2ccc(C(=O)O)cc2)n2ncnc2N1 (configuration not stated)	i
COC[C@@H]1CN(C(=O)c2ccc(OC)nc2)C[C@H]1C(N)=O	3%
Cc1noc2c(NC3CCC(O)CC3)cc(-c3cccnc3)nc12 (configuration not stated)	i
CCC(=O)N1CC(C(=O)N2CCN(c3ccccn3)CC2)C2(CCOCC2)C1 (configuration not stated)	-10%
COCCc1noc(-c2nc(-c3ccccc3)no2)n1	-16%
O=C(OCc1ccccc1)N1CCC2(CC1)C(=O)NN=C2c1ccccn1	i
CCN(CC1CCCO1)C(=O)C1CCN(c2nc(-c3ccccc3)nc3c2CCC3)CC1 (configuration not stated)	11µM*
CSCC(=O)N1C[C@@H](NC(=O)NC2CCCCC2)C[C@H]1C(=O)N[C@H](Cc1c[nH]c2ccccc12)C(N)=O	-5%
CCOC(=O)c1ccc(NC(=O)c2c(NCc3sccc3C)sc3c2CCCCC3)cc1	10µM*
COCCNC(=O)C(NC(=O)c1cccs1)C1CCN(C(=O)c2cccs2)CC1 (configuration not stated)	-3%
O=C(O)COc1ccc(-c2nccc3c2C(=O)N(Cc2cccc(C(F)(F)F)c2)CC(CNC(=O)c2cccc(Cl)c2)O3)cc1 (configuration not stated)	10µM*
N#Cc1ccc(CN2CCCC3(CN[S+](=O)([O-])c4cccnc4O3)C2)cc1 (configuration not stated)	i
O=C(Cc1ccc(F)cc1)N1CCc2nc(-c3ccc(Cl)cc3)nc(-c3ccccc3)c2C1	i
Cc1ccc2c(n1)N(C)[C@H](CO)CCN(Cc1cccnc1)C2	-3%[44.1 µM]
CC(C)(C)C(=O)N1CCC2(CC1)OCC(C(=O)NCC1CCCO1)N2C(=O)c1ccc(F)cc1 (configuration not stated)	0%
CC(C)n1ccnc1CN1CCCC12CCN(c1ccc(C(F)(F)F)cn1)CC2	13µM*
CCCCCNc1ncnc2c1CN(c1ccc(Cl)cc1)C(=O)CN2C	-25%
Cc1nccn1Cc1nnc(C2CCCN(S(=O)(=O)C3CC3)C2)n1C (configuration not stated)	-14%
CCc1ccc(Cn2nnc(C(=O)Nc3ccc(C)cc3)c2N)cc1	-23%
SMILES	Pf Dd2 inh
O=C(c1cccc(O)c1)N1CCC(CO)(CN2CCCC2)CC1	-1%
COc1nccc(N2CCC(CC(=O)NCCCN3CCCC3=O)CC2)n1	-19%
CCC(NC(=O)C1CCCN(c2cnc3nccnc3c2)C1)c1ccc(OC)cc1 (configuration not stated)	-1%
Cc1ccccc1OCCSc1nc2ccc(NC(=O)c3cccs3)cc2s1	1.1µM*
COc1ccc(CNC(=O)[C@@H]2CCC[C@@H](NC3CCOCC3)CN(C)C(=O)C2)cc1	14%[44.1 µM]
COC[C@H]1CCCN1Cc1cn(-c2ccccc2)nc1-c1ccc(OC)cc1F	10µM*
O=C(NCc1cccnc1Oc1ccccc1)c1ccncc1	-6%
CCN1C(=O)CCN(C(=O)c2c(C)noc2C)CC12CCOCC2	18%
CN(C)CCN1CCC(N2CCN(C(=O)c3ccnn3C)CC2)C1=O (configuration not stated)	-24%
Cc1cc(Nc2cccc(Cl)c2)nc2ccc(NC(=O)c3cncc(Br)c3)cc12	2.8µM*
CC1(C(=O)O)CCN(C(=O)c2cccc(Cl)c2)CC1	-12%[44.1 µM]
COc1ccc(C(=O)N2CCC(Cc3nc(-c4ccc(F)cc4)no3)CC2)cc1F	-20%
O=C(O)CCC(=O)N1Cc2ccccc2CC2(CCCN(Cc3ccncc3)C2)C1 (configuration not stated)	0%
CC(=O)Nc1ccc(CC(=O)N2CCc3c(c(-c4nncn4C)nn3C)C2)cc1	-18%
CNC(=O)[C@@H]1CN(S(=O)(=O)c2cc(F)ccc2F)C[C@H]1COC	9%
CN(C)CCCNC(=O)c1cc2c(n1C)CCN(Cc1ccc(F)cc1)C2	-20%
COc1ccccc1NC(=O)NCc1cccn1Cc1ccccc1	0%
CCOc1nccn2c(-c3ccc(CNC(=O)c4ccnn4C)cc3)cnc12	-4%[44.1 µM]
O=C1OCC2(CCN(Cc3ccccc3O)C2)N1Cc1ccccc1 (configuration not stated)	10µM*
COc1cc(CN2CCN(Cc3cnc(SC)nc3)CC2CCO)cc(OC)c1 (configuration not stated)	i
CCCCn1c(SCC(=O)NCc2ccc(C)cc2)nc2c(sc3ccccc32)c1=O	46%
N#Cc1ccc(O[C@@H]2COCC[C@H]2NC(=O)Cn2nnnc2N)cc1	-11%
COc1ccccc1CN1C[C@@H]2C(=O)N(CCCN3CCCC3=O)C(=O)[C@@H]2C1	21%
Cc1ccc(C(=O)N2CCc3nc(-c4ccccc4)nc(-c4ccc(Cl)cc4)c3C2)cc1	10µM*
COc1ccc(CN2CCCC(c3nn(-c4ccc(Cl)cc4)c(=O)[nH]3)C2)cc1 (configuration not stated)	i
SMILES	Pf Dd2 inh
c1cncc(C2=NOC3(CCN(CC4CCCCC4)CC3)C2)c1	22%
O=C(NC(c1ccccc1)c1ccccc1)c1cnc2c(c1)N(C(=O)Cc1ccc(O)cc1)CCC2	13µM*
COc1ccc(S(=O)(=O)N2Cc3ccccc3CC2C(=O)Nc2cc(Cl)ccc2Cl)cc1 (configuration not stated)	10µM*
CCc1ccc(NC(=O)CSc2nc3ccccc3nc2Cc2ccc(C)cc2)cc1	8%
N#Cc1ccc(CN2CCCOCCNC(=O)CC2)cc1	-8%
COc1ccc(Cl)cc1-c1ccc2c(c1)C(=O)N1CCN(C(=O)C3CC3)C[C@@H]1C(=O)N2	13µM*
O=C(Nc1cccc(C(F)(F)F)c1)c1cc2nc(-c3ccco3)cc(C(F)(F)Cl)n2n1	15%
Cc1nn(CCC#N)c(C)c1[C@@H]1C=C[C@@H](NC(=O)CCCC(=O)O)C1	-14%[44.1 µM]
COc1cccc(CC(=O)N2[C@@H]3CC[C@H]2CC(NC(=O)c2ccc(F)cc2)C3)c1 (some centres not stated)	i
COCCn1cnc2ccc(-c3cccc(O)c3)nc2c1=O	-8%[44.1 µM]
CC(=O)c1cc2c(cc1N/C(=N/S(=O)(=O)c1ccc(C)cc1)c1ccccc1)OCO2	-24%
